In PubChem BioAssay (NCATS):
For part of these data: Entries with a potency or affinity are not part of this list. The source made the active and inactive calls. The rule behind the calls is not given here.

Key:
[1] = Ebola virus entry assay, green fluorescence channel
[2] = Ebola virus entry assay, blue channel fluorescence
[3] = Ebola virus entry assay, ratio channel
[4] = Ebola virus entry assay, green channel fluorescence
[5] = Ebola virus entry assay, reporter ratio channel; Channel type: primary
[6] = Ebola virus entry assay, blue channel (ratio component)
Throughout, for efficacy: 0% is about no effect.

Nc1ccn([C@H]2CC[C@@H](CO)O2)c(=O)n1
inactive: efficacy [1] -13.2% | outcome [2] | outcome [3] | outcome [4] | outcome [5] | outcome [6]

CC(=O)N1CCN(c2ccc(O)cc2)CC1
inactive: efficacy [1] 19.8% | outcome [2] | outcome [3] | outcome [4] | outcome [5] | outcome [6]

C[C@]12CC[C@H]3[C@@H](CC=C4C[C@@H](O)CC[C@@]43C)[C@@H]1CC[C@@H]2O
inactive: efficacy [1] -35.9% | outcome [2] | outcome [3] | outcome [4] | outcome [5] | outcome [6]

NS(=O)(=O)c1cc(C(=O)O)c(NCc2ccco2)cc1Cl
inactive: efficacy [1] -30.8% | outcome [2] | outcome [3] | outcome [4] | outcome [5] | outcome [6]

CCOc1c(N2CCOCC2)cnn(C)c1=O
inactive: efficacy [1] -16.1% | outcome [2] | outcome [3] | outcome [4] | outcome [5] | outcome [6]

O=C1N(c2ccccc2)c2ccccc2C1(Cc1ccncc1)Cc1ccncc1
inactive: efficacy [1] 21.1% | outcome [2] | outcome [3] | outcome [4] | outcome [5] | outcome [6]

Nc1nc(=O)n([C@@H]2O[C@H](CO)[C@@H](O)[C@@H]2F)cc1I
inactive: efficacy [1] -12.8% | outcome [2] | outcome [3] | outcome [4] | outcome [5] | outcome [6]

N[C@@H](Cc1ccc(O)cc1)C(=O)O
inactive: efficacy [1] 37.7% | outcome [2] | outcome [3] | outcome [4] | outcome [5] | outcome [6]

CN1CCN(c2c(F)cc3c(=O)c(C(=O)O)cn(CCF)c3c2F)CC1
inactive: efficacy [1] -28.9% | outcome [2] | outcome [3] | outcome [4] | outcome [5] | outcome [6]

CCOc1ccc(C(=O)OCCN(CC)CC)cc1
inactive: efficacy [1] 22.6% | outcome [2] | outcome [3] | outcome [4] | outcome [5] | outcome [6]

C[N+](C)(C)CCCCCCCCCC[N+](C)(C)C
inactive: efficacy [1] -18% | outcome [2] | outcome [3] | outcome [4] | outcome [5] | outcome [6]

CCCOC(=O)c1ccc(N)cc1
inactive: efficacy [1] 7.92% | outcome [2] | outcome [3] | outcome [4] | outcome [5] | outcome [6]

O=C(NOCC1CC1)c1ccc(F)c(F)c1Nc1ccc(I)cc1Cl
inactive: efficacy [1] 18.5% | outcome [4] | outcome [6]
active: AC50 [2] 7.94 µM | AC50 [3] 15.8 µM | AC50 [5] 15.8 µM

C[N+]1(C)CCC(=C(c2ccccc2)c2ccccc2)CC1
inactive: efficacy [1] -9.5% | outcome [2] | outcome [3] | outcome [4] | outcome [5] | outcome [6]

CC(=O)N[C@H]1[C@H]([C@H](O)[C@H](O)CO)OC(C(=O)O)=C[C@@H]1N=C(N)N
inactive: efficacy [1] -18.6% | outcome [3] | outcome [4] | outcome [5] | outcome [6]
active: AC50 [2] 2.82 µM

CCN(CC)C(=O)N1CCN(C)CC1
inactive: efficacy [1] -16.8% | outcome [2] | outcome [3] | outcome [4] | outcome [5] | outcome [6]

C#Cc1ccc(-c2ccccc2F)cc1
inactive: efficacy [1] 15.3% | outcome [2] | outcome [3] | outcome [4] | outcome [5] | outcome [6]

CCC(=O)Nc1ccc(O)cc1
inactive: efficacy [1] -18.3% | outcome [2] | outcome [3] | outcome [4] | outcome [5] | outcome [6]

Cc1ncc(COP(=O)(O)O)c(C=O)c1O
inactive: efficacy [1] -34.1% | outcome [2] | outcome [3] | outcome [4] | outcome [5] | outcome [6]

O=C(NN1CCCC1)NS(=O)(=O)c1ccc(Cl)cc1
inactive: efficacy [1] -14.3% | outcome [2] | outcome [3] | outcome [4] | outcome [5] | outcome [6]

CC(=O)Nc1ccc(S(=O)(=O)Nc2ccc([N+](=O)[O-])cc2)cc1
inactive: efficacy [1] -17.6% | outcome [2] | outcome [3] | outcome [4] | outcome [5] | outcome [6]

CCCn1cnc2c1c(=O)n(CCCCC(C)=O)c(=O)n2C
inactive: efficacy [1] 33.9% | outcome [2] | outcome [3] | outcome [4] | outcome [5] | outcome [6]

C[N+](C)(C)CCOC(=O)CCC(=O)OCC[N+](C)(C)C
inactive: efficacy [1] 18.3% | outcome [2] | outcome [3] | outcome [4] | outcome [5] | outcome [6]

CC(=O)OC[C@H]1O[C@@](COC(C)=O)(O[C@H]2O[C@H](COC(C)=O)[C@@H](OC(C)=O)[C@H](OC(C)=O)[C@H]2OC(C)=O)[C@@H](OC(C)=O)[C@@H]1OC(C)=O
inactive: efficacy [1] 9.99% | outcome [2] | outcome [3] | outcome [4] | outcome [5] | outcome [6]

OC[C@]1(O)OC[C@@H](O)[C@H](O)[C@@H]1O
inactive: efficacy [1] -31% | outcome [2] | outcome [3] | outcome [4] | outcome [5] | outcome [6]

CNC(=O)c1cnn(-c2nc(N)c3ncn([C@@H]4O[C@H](CO)[C@@H](O)[C@H]4O)c3n2)c1
inactive: efficacy [1] 20.7% | outcome [2] | outcome [3] | outcome [4] | outcome [5] | outcome [6]

CC(C(=O)O)c1ccc2c(c1)Cc1cccnc1O2 (stereo not drawn)
inactive: efficacy [1] -16.5% | outcome [2] | outcome [3] | outcome [4] | outcome [5] | outcome [6]

C[N+](C)(C)CCOC(=O)C(O)(c1ccccc1)c1ccccc1
inactive: efficacy [1] -27.9% | outcome [2] | outcome [3] | outcome [4] | outcome [5] | outcome [6]
